Holding throughout (details): treatment time: 24 h
Test [1] has as its system WPMY1-GM130-SQSTM1. Nature of the test: lowest phenotypically active concentration; higher = less potent. Summed up:
(§1)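 The reporter lines, fifteen in total and built by gene editing in A549, HepG2 and WPMY1 cells, used BFP for segmentation alongside GFP and RFP/FusionRed markers. Each was treated at 0.3, 1, 3 or 9 µM for 24 h in four wells and then imaged live, with live-cell features normalised to solvent control wells. Deviation meant ≥3 of 4 wells beyond the 95th percentile of control Euclidean distances; reproducibility meant a median replicate Pearson correlation above the 95th percentile of non-replicates. Only conditions meeting both were scored as phenotypically active.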

In a further test the test system is A549-ACTB-RAB5A. The experiment in a line: phenotypically active (imaging signature differs from DMSO and reproducible) at any of 0.3-9 uM (binary (1 = active, 0 = inactive)); higher = active. Summed up:
as §1

Test [2] relates to A549-CANX-COX4. The test is described as above. Summed up: as §1
The subject of test [3] is A549-GM130-SQSTM1. The test is described as above. Summed up:
as §1

Test [4] has as its system A549-TP53BP1-CLTA. Described as above. Summed up:
as §1

Another test relates to A549-TUBA1B-RELA. The description is as above. Summed up: as §1
Test [5] has as its system HepG2-ACTB-RAB5A. Described as above. Summed up: as §1
Test [6] has as its system HepG2-CANX-COX4. The description is as above. Summed up: as §1
For test [7], the system named is HepG2-GM130-SQSTM1. Described as above. Summed up:
as §1

In test [8] the test system is HepG2-TP53BP1-CLTA. The test is described as above. Summed up: as §1
Test [9] deals with HepG2-TUBA1B-RELA. The description is as above. Summed up:
as §1

Test [10] has as its system WPMY1-ACTB-RAB5A. Described as above. Summed up:
as §1

Test [11] has as its system WPMY1-CANX-COX4. Described as above. Summed up:
as §1

In test [12] the test system is WPMY1-GM130-SQSTM1. Described as above. Summed up: as §1
In test [13] the test system is WPMY1-TP53BP1-CLTA. Described as above. Summed up:
as §1

For test [14], the system named is WPMY1-TUBA1B-RELA. The description is as above. Summed up: as §1
The test system of test [15] is WPMY1-TP53BP1-CLTA. Nature of the test: lowest phenotypically active concentration; higher = less potent. Summed up: as §1
The subject of test [16] is A549-CANX-COX4. The test is described as above. Summed up:
as §1

Test [17] has as its system A549-TP53BP1-CLTA. Described as above. Summed up:
as §1

In test [18] the test system is HepG2-ACTB-RAB5A. The test is described as above. Summed up:
as §1

Test [19] deals with HepG2-CANX-COX4. Described as above. Summed up:
as §1

Test [20] concerns HepG2-GM130-SQSTM1. Described as above. Summed up: as §1
The test system of test [21] is HepG2-TP53BP1-CLTA. Described as above. Summed up: as §1
Test [22] deals with HepG2-TUBA1B-RELA. The description is as above. Summed up: as §1
In test [23] the test system is WPMY1-ACTB-RAB5A. The test is described as above. Summed up: as §1
The subject of test [24] is WPMY1-CANX-COX4. Described as above. Summed up:
as §1

Test [25] has as its system WPMY1-TUBA1B-RELA. Described as above. Summed up:
as §1

In test [26] the test system is A549-GM130-SQSTM1. Described as above. Summed up: as §1

The source of these data is the supplement of paper PMC7411054.

Structures are written as SMILES. Counter-ions that a name gives are not always drawn. A value given as a limit tells only on which side of the number the result lay.

As to `CCCN1C[C@H](CSC)C[C@@H]2c3cccc4[nH]cc(c34)C[C@H]21` [pergolide], the “lowest phenotypically active concentration” value in the test with WPMY1-GM130-SQSTM1 [1] is 9 µM. The phenotypically active with A549-ACTB-RAB5A, in the test with A549-CANX-COX4 [2], with A549-GM130-SQSTM1 [3], in the test on A549-TP53BP1-CLTA [4], with A549-TUBA1B-RELA and in the test with HepG2-ACTB-RAB5A [5] was 0 (inactive) in each case. Further, the phenotypically active in the test on HepG2-CANX-COX4 [6], in the test on HepG2-GM130-SQSTM1 [7], with HepG2-TP53BP1-CLTA [8], in the test with HepG2-TUBA1B-RELA [9], with WPMY1-ACTB-RAB5A [10] and with WPMY1-CANX-COX4 [11] was 0 (inactive) each time. Also, the phenotypically active is 1 (active) with WPMY1-GM130-SQSTM1 [12], 0 (inactive) in the test on WPMY1-TP53BP1-CLTA [13] and 0 (inactive) in the test with WPMY1-TUBA1B-RELA [14].
Consider `CC[C@H]1CN2CCC1C[C@H]2[C@H](O)c1ccnc2ccc(OC)cc12` (stereo partly drawn) [Hydroquinine hydrobromide hydrate], for which, in the test on WPMY1-TP53BP1-CLTA [15], the “lowest phenotypically active concentration” value worked out at 9 µM. Further, the phenotypically active with A549-CANX-COX4 [2], in the test on A549-TP53BP1-CLTA [4], in the test on HepG2-ACTB-RAB5A [5], in the test with HepG2-CANX-COX4 [6], with HepG2-GM130-SQSTM1 [7] and in the test with HepG2-TP53BP1-CLTA [8] was 0 (inactive) each time. Besides, the phenotypically active with HepG2-TUBA1B-RELA [9] was 0 (inactive); in the test with WPMY1-ACTB-RAB5A [10], 0 (inactive); with WPMY1-CANX-COX4 [11] it was 0 (inactive); in the test with WPMY1-GM130-SQSTM1 [12], 0 (inactive); in the test with WPMY1-TP53BP1-CLTA [13], 1 (active); with WPMY1-TUBA1B-RELA [14] it was 0 (inactive).
As to `C[C@H]1CCCC=C[C@@H]2C[C@H](O)C[C@H]2[C@H](O)C=CC(=O)O1` [brefeldin-a], the “lowest phenotypically active concentration” value in the test on A549-CANX-COX4 [16], in the test with A549-TP53BP1-CLTA [17], with HepG2-ACTB-RAB5A [18], in the test with HepG2-CANX-COX4 [19], with HepG2-GM130-SQSTM1 [20] and in the test on HepG2-TP53BP1-CLTA [21] was no more than 0.3 µM throughout. Besides, the “lowest phenotypically active concentration” value in the test on HepG2-TUBA1B-RELA [22], in the test with WPMY1-ACTB-RAB5A [23], in the test on WPMY1-CANX-COX4 [24], in the test on WPMY1-GM130-SQSTM1 [1], with WPMY1-TP53BP1-CLTA [15] and in the test with WPMY1-TUBA1B-RELA [25] was no more than 0.3 µM throughout. For the same compound, the phenotypically active in the test with A549-CANX-COX4 [2], with A549-TP53BP1-CLTA [4], in the test with HepG2-ACTB-RAB5A [5], in the test on HepG2-CANX-COX4 [6], in the test with HepG2-GM130-SQSTM1 [7] and in the test with HepG2-TP53BP1-CLTA [8] was 1 (active) throughout. Moreover, the phenotypically active in the test on HepG2-TUBA1B-RELA [9], with WPMY1-ACTB-RAB5A [10], with WPMY1-CANX-COX4 [11], with WPMY1-GM130-SQSTM1 [12], in the test on WPMY1-TP53BP1-CLTA [13] and with WPMY1-TUBA1B-RELA [14] was 1 (active) in each case.
Regarding `C[C@@H](CO)NC(=O)[C@@H]1C=C2c3cccc4[nH]cc(c34)C[C@H]2N(C)C1` [Ergobasine], the “lowest phenotypically active concentration” value in the test with A549-GM130-SQSTM1 [26], with A549-TP53BP1-CLTA [17], in the test with HepG2-GM130-SQSTM1 [20], in the test with WPMY1-CANX-COX4 [24], in the test with WPMY1-GM130-SQSTM1 [1] and with WPMY1-TP53BP1-CLTA [15] was 9 µM each time. Besides, the phenotypically active was 0 (inactive) in the test with A549-ACTB-RAB5A; 0 (inactive) with A549-CANX-COX4 [2]; 1 (active) in the test with A549-GM130-SQSTM1 [3]; 1 (active) with A549-TP53BP1-CLTA [4]; 0 (inactive) in the test with A549-TUBA1B-RELA; 0 (inactive) in the test with HepG2-ACTB-RAB5A [5]. The phenotypically active is 0 (inactive) in the test with HepG2-CANX-COX4 [6]; 1 (active) with HepG2-GM130-SQSTM1 [7]; 0 (inactive) in the test with HepG2-TP53BP1-CLTA [8]; 0 (inactive) with HepG2-TUBA1B-RELA [9]; 0 (inactive) in the test on WPMY1-ACTB-RAB5A [10]; 1 (active) in the test with WPMY1-CANX-COX4 [11]. Further, the results for the phenotypically active in the test with WPMY1-GM130-SQSTM1 [12], in the test on WPMY1-TP53BP1-CLTA [13] and in the test with WPMY1-TUBA1B-RELA [14] were 1 (active), 1 (active) and 0 (inactive), respectively.
As to `N[C@@H]1C[C@H]1c1cc(F)cc(F)c1OCc1ccccc1`, the “lowest phenotypically active concentration” value in the test with WPMY1-ACTB-RAB5A [23], with WPMY1-GM130-SQSTM1 [1] and with WPMY1-TP53BP1-CLTA [15] was 9 µM each time. Moreover, the phenotypically active in the test with A549-ACTB-RAB5A, in the test on A549-CANX-COX4 [2], in the test with A549-GM130-SQSTM1 [3], in the test on A549-TP53BP1-CLTA [4], in the test with A549-TUBA1B-RELA and in the test on HepG2-ACTB-RAB5A [5] was 0 (inactive) each time. Also, the phenotypically active is 0 (inactive) in the test on HepG2-CANX-COX4 [6]; 0 (inactive) with HepG2-GM130-SQSTM1 [7]; 0 (inactive) in the test on HepG2-TP53BP1-CLTA [8]; 0 (inactive) with HepG2-TUBA1B-RELA [9]; 1 (active) in the test with WPMY1-ACTB-RAB5A [10]; 0 (inactive) in the test on WPMY1-CANX-COX4 [11]. Also, the phenotypically active with WPMY1-GM130-SQSTM1 [12] was 1 (active); with WPMY1-TP53BP1-CLTA [13], 1 (active); in the test on WPMY1-TUBA1B-RELA [14] it was 0 (inactive).
Turning to `BrC1C(Br)C(Br)C(Br)C(Br)C1Br` (stereo not drawn) [1,2,3,4,5,6-Hexabromocyclohexane], the “lowest phenotypically active concentration” value with HepG2-GM130-SQSTM1 [20] is 9 µM. The phenotypically active in the test on A549-ACTB-RAB5A, in the test with A549-CANX-COX4 [2], with A549-GM130-SQSTM1 [3], in the test on A549-TP53BP1-CLTA [4], in the test on A549-TUBA1B-RELA and with HepG2-ACTB-RAB5A [5] was 0 (inactive) throughout. Besides, the phenotypically active with HepG2-CANX-COX4 [6] was 0 (inactive); with HepG2-GM130-SQSTM1 [7], 1 (active); in the test with HepG2-TP53BP1-CLTA [8], 0 (inactive); with HepG2-TUBA1B-RELA [9] it was 0 (inactive); in the test on WPMY1-ACTB-RAB5A [10], 0 (inactive); in the test with WPMY1-CANX-COX4 [11], 0 (inactive). Also, the phenotypically active in the test on WPMY1-GM130-SQSTM1 [12], in the test with WPMY1-TP53BP1-CLTA [13] and with WPMY1-TUBA1B-RELA [14] was 0 (inactive) in each case.
